# Reference: publication PMC7862700, “An all-to-all approach to the identification of sequence-specific readers for epigenetic DNA modifications on cytosine”
# Assays:
# Assay in all cases: DAPPL (digital affinity profiling via proximity ligation, sequencing); 10 mM Tris-HCl pH 7.5, 50 mM NaCl, 1 mM DTT, 4% glycerol, room temperature, 30 min; GST-TFs on glutathione beads, 16-mer random dsDNA library, 0.1% formaldehyde crosslink after washing; high values mean tight binding
# Conditions in all cases: protein: recombinant; tags: N-terminal GST; dsDNA, one strand shown
# [1] = target: T1, GABPA (Homo sapiens, UniProt Q06546 1-454)
# T1 sequence: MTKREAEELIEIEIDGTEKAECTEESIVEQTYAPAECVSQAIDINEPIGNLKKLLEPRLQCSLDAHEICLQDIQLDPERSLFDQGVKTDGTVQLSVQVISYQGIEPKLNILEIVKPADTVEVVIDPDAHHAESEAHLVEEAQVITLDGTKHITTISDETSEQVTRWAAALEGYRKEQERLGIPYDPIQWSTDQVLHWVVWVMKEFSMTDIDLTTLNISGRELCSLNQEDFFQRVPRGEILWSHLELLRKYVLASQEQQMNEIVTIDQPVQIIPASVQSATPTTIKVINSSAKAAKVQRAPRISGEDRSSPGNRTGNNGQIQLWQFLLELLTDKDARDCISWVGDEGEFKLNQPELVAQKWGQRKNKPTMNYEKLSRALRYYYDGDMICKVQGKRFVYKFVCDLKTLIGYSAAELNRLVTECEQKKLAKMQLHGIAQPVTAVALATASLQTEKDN
# Method in brief: (§1)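 Sequencing on an Illumina NextSeq500 followed washing, crosslinking with 0.1% formaldehyde, proximity ligation (BsaI/T4 ligase, 1 h, 37 °C) and PCR amplification of pools that had been incubated for 30 min at room temperature with 200 nmole of a random double-stranded 16-mer DNA library in Tris/NaCl/DTT/glycerol buffer. Each pool held DNA-barcoded human transcription factors, expressed in yeast as GST fusions and captured on glutathione beads, plus a tag-only sample. Binding signal is a hexamer's read frequency for a factor divided by its frequency in the tag-only sample.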
# [2] = target: ELF1 (Homo sapiens, UniProt P32519 1-619)
# Method in brief: as §1
# [3] = target: T2, EHF (Homo sapiens, UniProt Q9NZC4 1-300)
# T2 sequence: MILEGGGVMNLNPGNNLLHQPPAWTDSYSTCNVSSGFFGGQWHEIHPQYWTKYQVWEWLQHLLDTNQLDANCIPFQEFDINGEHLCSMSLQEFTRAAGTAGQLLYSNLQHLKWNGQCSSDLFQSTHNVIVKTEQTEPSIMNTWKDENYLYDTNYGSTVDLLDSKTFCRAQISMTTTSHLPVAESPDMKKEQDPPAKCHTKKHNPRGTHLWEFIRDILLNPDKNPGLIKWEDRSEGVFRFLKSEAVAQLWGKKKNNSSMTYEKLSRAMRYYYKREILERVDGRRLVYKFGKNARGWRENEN
# Method in brief: as §1
# [4] = target: SPIB (Homo sapiens, UniProt Q01892 1-262)
# Method in brief: as §1
# [5] = target: T3, SPIC (Homo sapiens, UniProt Q8N5J4 1-248)
# T3 sequence: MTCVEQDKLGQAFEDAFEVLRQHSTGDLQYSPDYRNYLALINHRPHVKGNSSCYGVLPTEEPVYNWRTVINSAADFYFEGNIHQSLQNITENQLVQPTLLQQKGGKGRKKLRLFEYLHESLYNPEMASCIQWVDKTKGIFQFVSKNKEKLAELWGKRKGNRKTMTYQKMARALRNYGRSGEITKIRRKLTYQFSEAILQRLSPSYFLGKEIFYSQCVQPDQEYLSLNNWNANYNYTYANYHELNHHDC
# Method in brief: as §1
# [6] = target: ELF4 (Homo sapiens, UniProt Q99607 1-663)
# Method in brief: as §1
# [7] = target: T4, ETV2 (Homo sapiens, UniProt O00321 1-342)
# T4 sequence: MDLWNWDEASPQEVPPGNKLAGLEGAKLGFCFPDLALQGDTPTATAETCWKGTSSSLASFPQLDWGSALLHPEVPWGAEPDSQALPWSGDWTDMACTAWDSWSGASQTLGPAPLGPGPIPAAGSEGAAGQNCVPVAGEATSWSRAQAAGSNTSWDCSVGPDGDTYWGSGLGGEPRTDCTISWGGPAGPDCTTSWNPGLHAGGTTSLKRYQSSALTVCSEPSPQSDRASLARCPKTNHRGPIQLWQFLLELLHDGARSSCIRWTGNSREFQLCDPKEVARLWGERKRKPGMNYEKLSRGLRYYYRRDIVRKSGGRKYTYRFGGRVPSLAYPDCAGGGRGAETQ
# Method in brief: as §1
# [8] = target: T5, ELF3 (Homo sapiens, UniProt P78545 1-371)
# T5 sequence: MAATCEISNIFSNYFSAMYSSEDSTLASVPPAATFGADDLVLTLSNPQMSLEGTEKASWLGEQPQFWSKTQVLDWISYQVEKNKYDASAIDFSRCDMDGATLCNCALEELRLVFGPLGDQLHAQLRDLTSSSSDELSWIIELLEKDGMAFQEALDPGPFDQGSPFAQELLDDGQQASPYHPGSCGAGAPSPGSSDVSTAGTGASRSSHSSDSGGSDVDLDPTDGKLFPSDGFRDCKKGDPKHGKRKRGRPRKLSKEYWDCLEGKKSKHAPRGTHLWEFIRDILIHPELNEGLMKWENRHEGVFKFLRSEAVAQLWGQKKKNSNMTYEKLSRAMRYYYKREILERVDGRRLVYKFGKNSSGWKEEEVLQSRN
# Method in brief: as §1
# [9] = target: ETV1 (Homo sapiens, UniProt P50549 1-477)
# Method in brief: as §1
# [10] = target: T6, ERF (Homo sapiens, UniProt P50548 1-548)
# T6 sequence: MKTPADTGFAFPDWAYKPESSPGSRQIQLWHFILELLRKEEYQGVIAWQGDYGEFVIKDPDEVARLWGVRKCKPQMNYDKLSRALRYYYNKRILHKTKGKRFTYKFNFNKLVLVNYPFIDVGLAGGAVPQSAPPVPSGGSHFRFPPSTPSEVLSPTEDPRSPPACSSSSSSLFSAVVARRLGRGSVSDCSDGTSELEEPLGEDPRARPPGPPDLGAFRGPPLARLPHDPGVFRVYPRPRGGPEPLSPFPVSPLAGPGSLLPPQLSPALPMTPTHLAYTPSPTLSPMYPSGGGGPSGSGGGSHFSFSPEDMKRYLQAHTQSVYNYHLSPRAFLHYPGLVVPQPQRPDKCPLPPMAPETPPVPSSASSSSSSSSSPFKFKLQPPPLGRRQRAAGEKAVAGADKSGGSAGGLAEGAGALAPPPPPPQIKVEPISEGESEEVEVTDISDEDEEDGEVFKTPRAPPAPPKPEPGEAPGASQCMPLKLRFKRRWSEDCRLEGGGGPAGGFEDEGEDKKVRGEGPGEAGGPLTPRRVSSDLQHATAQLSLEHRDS
# Method in brief: as §1
# [11] = target: T7, ETV3L (Homo sapiens, UniProt Q6ZN32 1-361)
# T7 sequence: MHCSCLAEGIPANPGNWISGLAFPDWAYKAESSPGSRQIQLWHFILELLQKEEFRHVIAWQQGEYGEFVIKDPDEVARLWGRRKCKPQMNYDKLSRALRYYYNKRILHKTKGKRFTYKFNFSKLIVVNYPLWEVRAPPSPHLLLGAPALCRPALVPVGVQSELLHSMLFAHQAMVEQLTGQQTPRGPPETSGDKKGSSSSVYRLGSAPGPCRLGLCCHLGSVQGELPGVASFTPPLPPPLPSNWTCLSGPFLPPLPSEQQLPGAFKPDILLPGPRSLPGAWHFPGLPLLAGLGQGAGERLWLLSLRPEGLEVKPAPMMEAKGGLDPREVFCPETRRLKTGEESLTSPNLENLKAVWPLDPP
# Method in brief: as §1
# [12] = target: T8, ETS2 (Homo sapiens, UniProt P15036 1-469)
# T8 sequence: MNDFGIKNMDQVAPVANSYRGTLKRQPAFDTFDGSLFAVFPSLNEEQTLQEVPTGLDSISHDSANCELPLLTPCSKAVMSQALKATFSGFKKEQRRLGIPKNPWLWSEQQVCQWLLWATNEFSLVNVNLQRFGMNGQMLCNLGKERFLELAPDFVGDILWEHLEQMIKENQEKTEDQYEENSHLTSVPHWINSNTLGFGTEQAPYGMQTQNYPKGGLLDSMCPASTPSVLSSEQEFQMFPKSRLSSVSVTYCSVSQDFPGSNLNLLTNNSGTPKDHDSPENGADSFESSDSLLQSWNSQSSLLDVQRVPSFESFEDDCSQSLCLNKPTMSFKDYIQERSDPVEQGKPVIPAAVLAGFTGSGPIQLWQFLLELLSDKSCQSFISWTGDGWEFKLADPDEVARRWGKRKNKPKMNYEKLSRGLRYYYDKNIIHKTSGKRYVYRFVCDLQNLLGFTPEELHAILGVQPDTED
# Method in brief: as §1
# [13] = target: T9, ETV3 (Homo sapiens, UniProt P41162-2 1-143)
# T9 sequence: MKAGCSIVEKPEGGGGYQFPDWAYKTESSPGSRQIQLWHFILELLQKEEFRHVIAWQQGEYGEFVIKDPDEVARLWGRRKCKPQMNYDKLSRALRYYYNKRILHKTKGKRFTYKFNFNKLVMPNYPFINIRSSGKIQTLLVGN
# Method in brief: as §1
# Sequence of ELF1 (P32519 whole entry): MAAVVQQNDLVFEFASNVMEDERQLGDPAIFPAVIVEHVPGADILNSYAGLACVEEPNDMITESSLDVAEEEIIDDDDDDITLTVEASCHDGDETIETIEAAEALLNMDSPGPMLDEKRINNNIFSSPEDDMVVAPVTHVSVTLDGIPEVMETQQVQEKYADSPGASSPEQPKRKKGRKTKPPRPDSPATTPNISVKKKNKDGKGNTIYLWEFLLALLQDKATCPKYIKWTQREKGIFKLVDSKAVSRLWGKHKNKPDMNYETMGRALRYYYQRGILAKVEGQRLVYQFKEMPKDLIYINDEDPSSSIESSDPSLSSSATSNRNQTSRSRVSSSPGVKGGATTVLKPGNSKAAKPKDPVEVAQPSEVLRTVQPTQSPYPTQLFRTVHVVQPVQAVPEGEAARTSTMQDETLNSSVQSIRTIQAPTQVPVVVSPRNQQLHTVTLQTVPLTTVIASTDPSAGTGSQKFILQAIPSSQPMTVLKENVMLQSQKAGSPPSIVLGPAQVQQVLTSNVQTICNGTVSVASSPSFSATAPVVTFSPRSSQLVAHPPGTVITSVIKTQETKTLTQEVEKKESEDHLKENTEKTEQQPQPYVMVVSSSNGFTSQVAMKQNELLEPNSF
# Sequence of SPIB (Q01892 whole entry): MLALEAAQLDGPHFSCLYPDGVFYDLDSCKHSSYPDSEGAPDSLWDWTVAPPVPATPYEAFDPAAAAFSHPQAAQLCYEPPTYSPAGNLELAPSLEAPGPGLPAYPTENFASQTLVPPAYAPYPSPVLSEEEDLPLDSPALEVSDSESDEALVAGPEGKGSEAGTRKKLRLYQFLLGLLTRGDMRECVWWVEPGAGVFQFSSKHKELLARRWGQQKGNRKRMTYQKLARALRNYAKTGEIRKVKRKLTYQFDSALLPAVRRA
# Sequence of ELF4 (Q99607 whole entry): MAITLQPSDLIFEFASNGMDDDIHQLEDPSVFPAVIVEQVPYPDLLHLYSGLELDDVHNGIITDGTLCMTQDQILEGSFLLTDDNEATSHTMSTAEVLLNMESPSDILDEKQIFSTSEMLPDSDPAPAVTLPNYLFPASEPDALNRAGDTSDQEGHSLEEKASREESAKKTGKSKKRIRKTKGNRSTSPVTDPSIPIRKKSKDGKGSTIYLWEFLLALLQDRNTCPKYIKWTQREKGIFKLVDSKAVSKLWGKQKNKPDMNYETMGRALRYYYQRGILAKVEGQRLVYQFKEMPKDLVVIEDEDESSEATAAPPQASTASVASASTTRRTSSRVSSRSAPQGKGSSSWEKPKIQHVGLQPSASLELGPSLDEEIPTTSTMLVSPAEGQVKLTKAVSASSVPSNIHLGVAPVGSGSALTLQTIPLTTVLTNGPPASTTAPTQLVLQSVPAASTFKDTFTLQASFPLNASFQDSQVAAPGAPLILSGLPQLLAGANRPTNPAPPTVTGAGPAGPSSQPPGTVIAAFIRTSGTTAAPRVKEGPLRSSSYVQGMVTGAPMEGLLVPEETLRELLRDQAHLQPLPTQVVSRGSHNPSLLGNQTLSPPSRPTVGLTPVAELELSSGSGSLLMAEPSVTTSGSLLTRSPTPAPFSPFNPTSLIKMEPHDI
# Sequence of ETV1 (P50549 whole entry): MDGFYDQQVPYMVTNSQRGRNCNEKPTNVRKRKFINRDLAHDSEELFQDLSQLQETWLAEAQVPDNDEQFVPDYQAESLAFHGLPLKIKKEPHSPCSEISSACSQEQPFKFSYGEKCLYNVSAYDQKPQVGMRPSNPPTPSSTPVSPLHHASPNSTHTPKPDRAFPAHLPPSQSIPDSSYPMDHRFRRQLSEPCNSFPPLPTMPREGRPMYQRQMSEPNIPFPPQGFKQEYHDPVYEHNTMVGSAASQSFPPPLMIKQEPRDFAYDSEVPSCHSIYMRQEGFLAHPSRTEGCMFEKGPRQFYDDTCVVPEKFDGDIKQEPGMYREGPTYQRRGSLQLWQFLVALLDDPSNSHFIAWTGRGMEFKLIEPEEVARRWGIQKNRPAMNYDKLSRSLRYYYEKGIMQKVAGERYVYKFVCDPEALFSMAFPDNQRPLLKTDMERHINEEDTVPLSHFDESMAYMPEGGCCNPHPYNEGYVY
sequence,measurement,setting,value
CAGCTC,binding signal,[1],"1.01 fold enrichment (6-mer frequency, TF over GST control)"
same,binding signal,[2],"1.06 fold enrichment (6-mer frequency, TF over GST control)"
same,binding signal,[3],"1.01 fold enrichment (6-mer frequency, TF over GST control)"
same,binding signal,[4],"1.01 fold enrichment (6-mer frequency, TF over GST control)"
same,binding signal,[5],"1.06 fold enrichment (6-mer frequency, TF over GST control)"
same,binding signal,[6],"1.05 fold enrichment (6-mer frequency, TF over GST control)"
same,binding signal,[7],"1.02 fold enrichment (6-mer frequency, TF over GST control)"
same,binding signal,[8],"1.04 fold enrichment (6-mer frequency, TF over GST control)"
same,binding signal,[9],"1.08 fold enrichment (6-mer frequency, TF over GST control)"
same,binding signal,[10],"1.05 fold enrichment (6-mer frequency, TF over GST control)"
same,binding signal,[11],"1.11 fold enrichment (6-mer frequency, TF over GST control)"
same,binding signal,[12],"1.06 fold enrichment (6-mer frequency, TF over GST control)"
same,binding signal,[13],"1 fold enrichment (6-mer frequency, TF over GST control)"
